# “And” between values parts separate entries of the source, which are not always exact repeats. Equal entries are not always repeated. Results filed as inconclusive are left out. Entries that show only a call come without a potency. The source made the active and inactive calls. Calls follow the shape of the full dose curve. Starred links: 1 amine or outer side, 2 acyl side, 3 side chain; linkers in the order of their positions; H or OH if unused. Positions of bridges follow the written chain, without caps; N, C: chain ends. Non-standard residues stand in square brackets, D forms with d. Residues, ends and D or L forms follow the SMILES beside them. ξ: configuration not given here. *: point of attachment. ΔAla(3-NHCONH2) = NC(=O)NC=C(N)C(=O)O; X1 = NC1=NCCC(C(N[*:1])C(=O)[*:2])N1; ξβ3hOrn = NCCCC(N)CC(=O)*; Dap = NC[CH](N)C(=O)O
# What was measured:
# [1] = Primary qHTS for inhibitors of MERS-S pseudo-typed particle cell entry (AID 1479149); also: nearly all actives have a fitted effect of over 60% in size
# [2] = Primary qHTS for Vero E6 cytotoxicity: counterscreen for inhibitors of SARS-S pseudo-typed particle cell entry (AID 1479150)
# [3] = Cytotoxicity counterscreen for inhibitors of SARS-CoV-2 cell entry (AID 1645845); also: nearly all actives have a fitted effect of over 50% in size
# Outline: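 After a 15 min room-temperature ATPLite 1step step, luminescence reflected ATP remaining in HEK293-ACE2 cells exposed to compound for 1 h plus 48 h at 37 C, with percent activity set by cell and no-cell controls.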
# [4] = Primary qHTS to identify inhibitors of SARS-CoV-2 cell entry (AID 1645846); conditions: activity change, negative = inhibition: at 57.1 µM (top of the series) unless noted; also: nearly all actives have a fitted effect of over 45% in size
# Outline: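 HEK293 cells stably expressing human ACE2, pre-treated 1 h with compound, then infected with MLV particles pseudotyped with Wuhan-Hu-1 spike (C-terminal 19-aa truncation). Luciferase luminescence after 48 h at 37 °C, normalised to spike PP and bald PP.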
smiles,measurement,setting,value
Cc1ncc([N+](=O)[O-])n1CCO,Potency,[1],inactive
same,Potency,[2],inactive
same,Potency,[3],inactive
same,"activity change, negative = inhibition",[4],-22%
Nc1nnc(-c2cccc(Cl)c2Cl)c(N)n1,Potency,[1],inactive
same,Potency,[2],inactive
same,Potency,[3],inactive
same,Potency,[4],inactive
CN/C(=C\[N+](=O)[O-])NCCSCc1ccc(CN(C)C)o1,Potency,[1],inactive
same,Potency,[2],inactive
same,Potency,[3],inactive
same,Potency,[4],inactive
CCC1C(=O)OCC1Cc1cncn1C (stereo not given),Potency,[1],inactive
same,Potency,[2],inactive
same,Potency,[3],inactive
same,"activity change, negative = inhibition",[4],2.21%
O=c1[nH]cnc2c1ncn2[C@H]1CC[C@@H](CO)O1,Potency,[1],inactive
same,Potency,[2],inactive
same,Potency,[3],inactive
same,Potency,[4],inactive
CC/C=C(\C(=O)N[C@@H]1C(=O)N2C(C(=O)OCOC(=O)C(C)(C)C)=C(COC(N)=O)CS[C@H]12)c1csc(N)n1,Potency,[1],inactive
same,Potency,[2],inactive
same,Potency,[3],inactive
same,"activity change, negative = inhibition",[4],-26.6%
O=C1N=C(O)CN1/N=C/c1ccc(-c2ccc([N+](=O)[O-])cc2)o1,Potency,[1],inactive
same,Potency,[2],inactive
same,Potency,[3],inactive
same,Potency,[4],inactive
C[C@@H]1C[C@H]2[C@@H]3CCC4=CC(=O)C=C[C@]4(C)[C@@]3(F)[C@@H](O)C[C@]2(C)[C@@]1(O)C(=O)CO,Potency,[1],inactive
same,Potency,[2],inactive
same,Potency,[3],inactive
same,Potency,[4],inactive
O=C(NCCN1CCOCC1)c1ccc(Cl)cc1,Potency,[1],inactive
same,Potency,[2],inactive
same,Potency,[3],inactive
same,Potency,[4],inactive
Cn1cc[nH]c1=S,Potency,[1],inactive
same,Potency,[2],inactive
same,Potency,[3],inactive
same,Potency,[4],inactive
O=P(O)(O)C(O)(Cc1cccnc1)P(=O)(O)O,Potency,[1],inactive
same,Potency,[2],inactive
same,Potency,[3],inactive
same,"activity change, negative = inhibition",[4],4.27% and -14.8%
NNCCc1ccccc1,Potency,[1],inactive
same,Potency,[2],inactive
same,Potency,[3],inactive
same,Potency,[4],inactive
N[C@@H](C(=O)N[C@@H]1C(=O)N2C(C(=O)O)=C(Cl)CS[C@H]12)c1ccccc1,outcome,[1],inactive [at 11.4 µM]
same,outcome,[2],inactive [at 11.4 µM]
same,outcome,[3],inactive [at 11.3 µM]
same,outcome,[4],inactive [at 11.3 µM]
COc1ccc(Cl)cc1C(=O)NCCc1ccc(S(=O)(=O)NC(=O)NC2CCCCC2)cc1,Potency,[1],inactive
same,Potency,[2],inactive
same,Potency,[3],inactive
same,"activity change, negative = inhibition",[4],4.27%
COc1ccccc1OCC(O)CN1CCN(CC(=O)Nc2c(C)cccc2C)CC1 (stereo not given),Potency,[1],inactive
same,Potency,[2],inactive
same,Potency,[3],inactive
same,"activity change, negative = inhibition",[4],4.5% and -8.51%
CNS(=O)(=O)Cc1ccc2[nH]cc(CCN(C)C)c2c1,Potency,[1],inactive
same,Potency,[2],inactive
same,Potency,[3],inactive
same,Potency,[4],inactive
Clc1ccc(C(c2ccccc2Cl)C(Cl)Cl)cc1 (stereo not given),Potency,[1],inactive
same,Potency,[2],inactive
same,Potency,[3],inactive
same,"activity change, negative = inhibition",[4],-40.6%
NC(=O)C(c1ccccc1)(c1ccccc1)[C@@H]1CCN(CCc2ccc3c(c2)CCO3)C1,Potency,[1],inactive
same,Potency,[2],inactive
same,Potency,[3],inactive
same,"activity change, negative = inhibition",[4],-1.98%
CCCC(=O)Nc1ccc(OCC(O)CNC(C)C)c(C(C)=O)c1 (stereo not given),Potency,[1],inactive
same,Potency,[2],inactive
same,Potency,[3],inactive
same,"activity change, negative = inhibition",[4],4.12%
CNC1(C)C2CCC(C2)C1(C)C (stereo not given),Potency,[1],inactive
same,Potency,[2],inactive
same,Potency,[3],inactive
same,Potency,[4],inactive
CC(=O)OCC(CCn1cnc2cnc(N)nc21)COC(C)=O,Potency,[1],inactive
same,Potency,[2],inactive
same,Potency,[3],inactive
same,"activity change, negative = inhibition",[4],-14.3% and -5.75%
O=C(O)CCNC(=O)c1ccc(N=Nc2ccc(O)c(C(=O)O)c2)cc1,Potency,[1],inactive
same,Potency,[2],inactive
same,Potency,[3],inactive
same,Potency,[4],inactive
CCCNC(=O)NS(=O)(=O)c1ccc(Cl)cc1,Potency,[1],inactive
same,Potency,[2],inactive
same,Potency,[3],inactive
same,Potency,[4],inactive
Nc1ccc(O)c(C(=O)O)c1,Potency,[1],inactive
same,Potency,[2],inactive
same,Potency,[3],inactive
same,"activity change, negative = inhibition",[4],2.37%
Cc1cccc(Nc2ccncc2S(=O)(=O)NC(=O)NC(C)C)c1,Potency,[1],inactive
same,Potency,[2],inactive
same,Potency,[3],inactive
same,Potency,[4],inactive
NCCCC(N)CC(=O)NCC1NC(=O)C(CO)NC(=O)C(N)CNC(=O)C(C2CCN=C(N)N2)NC(=O)C(=CNC(N)=O)NC1=O (stereo not drawn) (H-[Dap]S[Dap](ξβ3hOrn)[ΔAla(3-NHCONH2)][X1]; lactam 1-C; configuration not given here),outcome,[1],inactive [at 0.573 µM]
same,outcome,[2],inactive [at 0.573 µM]
same,outcome,[3],inactive [at 0.702 µM]
same,"activity change, negative = inhibition",[4],3.17% [at 0.702 µM]
O=C1NC(=O)C(c2ccccc2)(c2ccccc2)N1,Potency,[1],inactive
same,Potency,[2],inactive
same,Potency,[3],inactive
same,Potency,[4],inactive
CCN(CC)CCNC(=O)c1cc(Cl)c(N)cc1OC,Potency,[1],inactive
same,Potency,[2],inactive
same,Potency,[3],inactive
same,Potency,[4],inactive
CC(COc1ccccc1)N(CCCl)Cc1ccccc1 (stereo not given),Potency,[1],inactive
same,Potency,[2],inactive
same,Potency,[3],inactive
same,"activity change, negative = inhibition",[4],-7.59%
CC[C@@]1(c2ccccc2)NC(=O)N(C)C1=O,Potency,[1],inactive
same,Potency,[2],inactive
same,Potency,[3],inactive
same,"activity change, negative = inhibition",[4],-24.8%
O=C(c1ccccc1)c1ccc2n1CCC2C(=O)O (stereo not given),Potency,[1],inactive
same,Potency,[2],inactive
same,Potency,[3],inactive
same,Potency,[4],inactive
CCN1CCN(C(=O)N[C@@H](C(=O)N[C@@H]2C(=O)N3C(C(=O)O)=C(CSc4nnnn4C)CS[C@H]23)c2ccc(O)cc2)C(=O)C1=O,Potency,[1],inactive
same,Potency,[2],inactive
same,Potency,[3],inactive
same,Potency,[4],inactive
Cc1ccc(S(=O)(=O)NC(=O)NN2CCCCCC2)cc1,Potency,[1],inactive
same,Potency,[2],inactive
same,Potency,[3],inactive
same,"activity change, negative = inhibition",[4],2.93%
CCCCc1nc(Cl)c(CO)n1Cc1ccc(-c2ccccc2-c2nn[nH]n2)cc1,Potency,[1],inactive
same,Potency,[2],inactive
same,Potency,[3],inactive
same,Potency,[4],inactive
CC(=O)CCCCn1c(=O)c2c(ncn2C)n(C)c1=O,Potency,[1],inactive
same,Potency,[2],inactive
same,Potency,[3],inactive
same,Potency,[4],inactive
